The supplement of paper PMC3334620
The full ranking holds about 33,000 sequences; the median of “E-score (-0.5 to 0.5)” is about -0.011, and the highest 2% start at about 0.28. Only a selection was taken, and the highest values are over-represented in it overall.

Each sequence was assayed against T1, Gcr1 (UniProt P07261) (assay: PBM E-score (8-mer binding enrichment) (E-score (-0.5 to 0.5)); higher = stronger / more preferred TF binding). Conditions: protein concentration: 100 nM; construct: GST-full length.
T1 sequence: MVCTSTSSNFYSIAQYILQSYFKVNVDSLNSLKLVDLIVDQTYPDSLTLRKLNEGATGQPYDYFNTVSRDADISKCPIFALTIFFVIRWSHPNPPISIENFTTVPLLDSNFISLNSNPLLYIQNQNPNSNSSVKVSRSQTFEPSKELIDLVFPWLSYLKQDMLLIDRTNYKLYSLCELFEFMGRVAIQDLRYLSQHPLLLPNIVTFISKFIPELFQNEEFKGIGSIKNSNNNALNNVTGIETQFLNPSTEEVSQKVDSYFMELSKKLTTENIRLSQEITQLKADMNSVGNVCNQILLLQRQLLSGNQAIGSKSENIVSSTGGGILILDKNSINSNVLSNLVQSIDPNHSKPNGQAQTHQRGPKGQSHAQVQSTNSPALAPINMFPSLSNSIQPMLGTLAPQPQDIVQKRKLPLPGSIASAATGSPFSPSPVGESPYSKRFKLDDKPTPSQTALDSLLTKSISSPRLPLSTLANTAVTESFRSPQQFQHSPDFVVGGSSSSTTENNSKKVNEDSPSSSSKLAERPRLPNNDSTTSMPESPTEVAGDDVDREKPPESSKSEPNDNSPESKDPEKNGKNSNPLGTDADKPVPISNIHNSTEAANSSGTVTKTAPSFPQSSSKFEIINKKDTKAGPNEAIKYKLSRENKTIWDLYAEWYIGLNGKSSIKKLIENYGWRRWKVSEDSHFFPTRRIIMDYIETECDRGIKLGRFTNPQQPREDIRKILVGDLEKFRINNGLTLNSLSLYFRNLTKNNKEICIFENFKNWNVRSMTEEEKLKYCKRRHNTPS
Experimental: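 Universal 'all 10-mer' protein binding microarrays (Agilent AMADID 015681) probed with GST-tagged S. cerevisiae TFs (full-length or DBD) made by in vitro transcription/translation (PURExpress), about 100-200 nM. Bound TF was detected with fluorescent anti-GST. Each ungapped 8-mer (which stands for itself and its reverse complement) is scored by the PBM enrichment score (E-score), a modified Wilcoxon-Mann-Whitney statistic from -0.5 to +0.5, computed with the Universal PBM Analysis Suite. Scale: above 0.35 generally sequence-specific binding.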

| Sequence | PBM E-score |
| --- | --- |
| CAAATGGG | -0.0381 |
| ATTAGTGG | 0.388 |
| ACTGGATG | 0.326 |
| ACTGGGAT | 0.0877 |
| GGGCGCCC | 0.459 |
| AATTGTTC | 0.0249 |
| GTAGGATA | -0.109 |
| AGGCAGAT | 0.0845 |
| AGGCGCCA | 0.268 |
| GATGCGGA | 0.033 |
| AGTGCGCG | -0.037 |
| ACCGCGGC | 0.143 |
| AAGATGCT | 0.288 |
| CGCGTCCA | 0.245 |
| AACTAGGC | 0.122 |
| ATTGCGGG | -0.0146 |
| AACAGGAG | -0.0445 |
| TAAGTGGA | 0.287 |
| GCTATTGA | -0.21 |
| GCCACTAA | 0.366 |
| GCAGCAGA | -0.135 |
| CGGGAGCA | -0.109 |
| CGGTAGCA | -0.0732 |
| AAAAATTC | 0.0187 |
| CAAGTCAA | -0.0468 |

| Sequence | PBM E-score |
| --- | --- |
| CCGGCGCC | 0.317 |
| ACAGCTCA | -0.146 |
| CGGCTCAA | 0.00705 |
| AATTCCTA | 0.0723 |
| AGGTAGCC | 0.238 |
| AAGGAGGT | -0.0668 |
| TAGAGGAA | 0.396 |
| CCGGGACA | -0.0293 |
| GACGCCTC | 0.282 |
| CACAATGA | 0.0838 |
| ATTATGGA | 0.161 |
| ACGCTGCC | 0.339 |
| GAACGACC | -0.165 |
| CATTTGGC | -0.0265 |
| CCACCGCG | -0.0592 |
| ATAATTAT | 0.297 |
| GGAATTCA | 0.192 |
| CCCAGCTA | -0.0278 |
| AATACAGA | -0.0124 |
| ATTCCAAA | 0.307 |
| GCGCCCAA | 0.18 |
| AGCTAAAC | -0.126 |
| GCTGGTAA | 0.122 |
| TATTAAAA | 0.243 |
| AACTGGAC | 0.198 |

| Sequence | PBM E-score |
| --- | --- |
| AAGGGCAC | -0.16 |
| CAGCTGCA | -0.0536 |
| CGCGTCTA | 0.137 |
| ACCTGTAG | 0.135 |
| GGAACCCA | 0.394 |
| AGCTTCTG | 0.245 |
| CGCCGCGC | 0.137 |
| ATACTGCA | 0.0345 |
| ACTTCCCC | 0.0219 |
| AATTAGGG | -0.012 |
| CCTTCCCA | 0.122 |
| TGCTTCCA | 0.146 |
| GTCGTTGA | -0.219 |
| ACTGGAAA | 0.0867 |
| CGGACGCA | 0.0459 |
| TGAACCCA | 0.0317 |
| CGGAGTCA | -0.00995 |
| CTTATAAG | -0.0238 |
| CAGGACGC | 0.412 |
| CGACTGGC | -0.241 |
| ATGTTGTC | -0.117 |
| ACACTGAG | -0.126 |
| ACTACAAC | 0.0309 |
| CACGTGCC | -0.121 |
| ACTTCATG | 0.0318 |

| Sequence | PBM E-score |
| --- | --- |
| GCGTCTAA | 0.357 |
| AGGGCGTC | 0.26 |
| ACGATCCT | -0.0105 |
| CCGGCAAC | 0.318 |
| ACGAAGCA | -0.12 |
| GAGCCCCA | 0.169 |
| AAAATAGG | 0.335 |
| GATATTGC | 0.00295 |
| GTTCTCCA | -0.137 |
| AGATGCTA | 0.25 |
| CTAGAAGC | 0.154 |
| ACTGGACA | 0.0644 |
| ATCTATGA | -0.0683 |
| AAGTGGTA | 0.176 |
| ATTCAAGC | -0.0491 |
| AGGGAGCG | 0.0432 |
| ACGGAAGT | -0.0172 |
| CTGATCTC | -0.125 |
| TATTTAAA | 0.243 |
| ATAAGAAG | 0.381 |
| TAAGATCA | 0.157 |
| CAAAGGAC | -0.127 |
| ATAGCACC | 0.159 |
| ACGGCACC | 0.142 |
| CCAGTTGA | -0.0652 |

| Sequence | PBM E-score |
| --- | --- |
| CCCCGTCG | 0.00224 |
| CCCTGGCA | -0.00029 |
| CGAAAGGC | 0.0349 |
| GTCCTGTA | 0.168 |
| GCACCCAC | 0.397 |
| TCACCCAA | -0.00294 |
| CGAGTCCA | -0.051 |
| CATTCCCA | 0.103 |
| GAATGCGC | 0.164 |
| ATCTGGAA | 0.333 |
| GAGTGGCA | -0.0587 |
| CATGCTGA | -0.229 |
| ATCGCCGG | 0.123 |
| GAAGAGAA | 0.0371 |
| CCGGCAGC | 0.292 |
| TACAGGAA | 0.394 |
| AGAGTCCC | 0.0617 |
| AGGCCGCA | -0.0993 |
| CAGCATCA | -0.00923 |
| CTATTGGC | 0.0102 |
| CCTCAGAC | -0.19 |
| CGTGAGGC | -0.0867 |
| GAGTTGCA | -0.0956 |
| CCTGTATC | 0.324 |
| GGCGTCAA | -0.0289 |

| Sequence | PBM E-score |
| --- | --- |
| CAGGTATC | 0.311 |
| GCCTGTGA | 0.0496 |
| ATGCTAGG | -0.0494 |
| ATACTGGC | 0.161 |
| GTACTTTA | 0.107 |
| GATGCCGC | 0.267 |
| ATATCCCA | 0.116 |
| ATCCTGAC | 0.163 |
| AGGGTTCA | -0.118 |
| GGGATCCA | 0.347 |
| CCACTATA | 0.276 |
| AGCAACCG | 0.0554 |
| CCACCATC | 0.0892 |
| ACAAGCTA | -0.0171 |
| ACCAATGG | 0.0385 |
| GAGCACCC | 0.329 |
| CAAGACGC | 0.238 |
| GAGGAACC | 0.318 |
| CTTCCGGA | 0.347 |
| ATAATTAA | 0.134 |
| GATGGGAA | 0.123 |
| AGCGCCGA | 0.0415 |
| CCGGCGCG | -0.112 |
| CCCGTTAG | 0.0113 |
| TGCATCCA | 0.182 |

| Sequence | PBM E-score |
| --- | --- |
| ACATATCA | 0.129 |
| ATTCCTGG | 0.165 |
| TCTAGGAA | 0.105 |
| GGCAGCCC | 0.324 |
| ATCCCATG | -0.0862 |
| GATTAGGC | -0.0727 |
| ACGCCATG | -0.0676 |
| CTAATTTC | 0.189 |
| GCCAGCCA | -0.0514 |
| CACCGGTC | -0.271 |
| CAGGACGA | -0.145 |
| GTCCGAAA | 0.212 |
| AGGAACCT | 0.38 |
| CTATCGCC | -0.00847 |
| ATTTATGC | 0.0089 |
| TAATGGCA | 0.295 |
| CGTGGTGA | -0.09 |
| CAGACGCC | 0.329 |
| CCGTCTCG | -0.0715 |
| TACCCCGA | -0.036 |
| AGGCTCGC | -0.213 |
| CAACCAAG | 0.0892 |
